The nature of assay [1]: cAMP Responsive Elements (CRE) small molecule antagonists, cell-based qHTS assay: qHTS cell viability counter screen (AID 2060913). Note: nearly all actives have a fitted effect of over 40% in size. The gist of the method:
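HEK293T CRE-bla, 2,000 cells/well, 18 h preincubation; cpd in DMSO + NKH477 0.25 uM final, 3 h 37 C/5% CO2; LiveBLAzer 2 h RT, then CellTiter-Glo 30 min RT, luminescence.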
On the technique in general: qHTS replaces the single test concentration by a dilution series.

Assay [2] can be described thus: cAMP Responsive Elements (CRE) small molecule agonists, cell-based qHTS assay: qHTS cell viability counter screen (AID 2060914).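 Note: viability read after 3 h of compound exposure; nearly all actives have a fitted effect of over 50% in size.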 An outline of the steps:
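HEK 293T CRE-bla; DMEM + 10% dialyzed FBS, 25 mM HEPES; 18 h pre-incubation; compound 3 h, 37 °C/5% CO2; CellTiter-Glo added after reporter read; luminescence after 30 min RT.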

Experimental findings from PubChem BioAssay (Tox21) are described below.

Molecules are shown by their SMILES. Records with an inconclusive call do not appear. Values without a mark were called inactive. Active and inactive are the calls of the source. Calls come from the whole dose curve; as a rule, active = well fitted cell-killing curve with a large enough effect in the repeat runs; inconclusive = weak or mixed curves, or effect the other way; inactive = flat fitted curve, though single readings scatter.
% is set by controls: 0 for no effect and ±100 for the full control effect.

Regarding `C=C(C)C(=O)OC1CC(C)CC(C)(C)C1` (stereo unspecified), the Potency result in assay [1] and in assay [2] was “inactive” each time.

With `CCCCCCCC(=O)O`, the Potency entry in assay [1] and in assay [2] was “inactive” each time.

For the compound `O=C1c2ccccc2C(=O)c2cc(Cl)ccc21`, the viability change, negative = cytotoxic in assay [1] is -0.399% [at 8.39 µM]. In addition, the activity change, negative = cytotoxicity in assay [2] is 2.19% [at 8.39 µM].

With `Cc1cccc(C)c1NC(=O)c1ccc(N)cc1`, the Potency result in assay [1] and in assay [2] was “inactive” in each case.

Turning to `CCCCCCCCCCCCN(CCCCCCCCCCCC)CCCCCCCCCCCC`, the Potency result in assay [1] and in assay [2] was “inactive” in each case.

Turning to `COC(=O)/C=C/C(C)=C\C=C\C(C)=C\C=C\C=C(C)\C=C\C=C(C)\C=C\C(=O)O`, the Potency entry in assay [1] and in assay [2] was “inactive” each time.

Consider `NCCNC(=O)c1ccc(Cl)cn1`, for which the Potency entry in assay [1] and in assay [2] was “inactive” throughout.

With `CCO[Si](OCC)(OCC)OCC`, the Potency entry in assay [1] and in assay [2] was “inactive” each time.

Consider `c1ccc(CNCc2ccccc2)cc1`, for which the Potency entry in assay [1] and in assay [2] was “inactive” each time.

As to `C=CC(=O)OCCN(CC)CC`, the Potency entry in assay [1] and in assay [2] was “inactive” in each case.

Regarding `Cc1cc(N)n(-c2ccccc2)n1`, the Potency result in assay [1] and in assay [2] was “inactive” each time.

For the compound `Cl/C(=C\n1cncn1)c1ccc(Cl)cc1Cl`, the Potency result in assay [1] and in assay [2] was “inactive” throughout.

For the compound `C=CCSCC1Nc2cc(Cl)c(S(N)(=O)=O)cc2S(=O)(=O)N1` (stereo unspecified), the Potency entry in assay [1] and in assay [2] was “inactive” in each case.

`Cc1ccccc1C(N)=O`: the Potency entry in assay [1] and in assay [2] was “inactive” each time.

In the case of `CN(C)CCOCCO`, the Potency entry in assay [1] and in assay [2] was “inactive” each time.

On to `Cc1nnc(SCC2=C(C(=O)O)N3C(=O)[C@@H](NC(=O)Cn4cnnn4)[C@H]3SC2)s1`, for which the Potency entry in assay [1] and in assay [2] was “inactive” each time.

Consider `CSc1ccc(C(=O)c2[nH]c(=O)[nH]c2C)cc1`, for which the Potency entry in assay [1] and in assay [2] was “inactive” each time.

For the compound `Cc1cc2nc(N)sc2cc1C`, the Potency entry in assay [1] and in assay [2] was “inactive” throughout.

As to `COc1ccc(OC)cc1`, the Potency entry in assay [1] and in assay [2] was “inactive” each time.

Turning to `CC(C)COC(=O)c1ccccc1`, the Potency result in assay [1] and in assay [2] was “inactive” each time.

With `CC(C)(CO)[C@@H](O)C(=O)NCCC(=O)O`, the Potency entry in assay [1] and in assay [2] was “inactive” in each case.

On to `CN(C)CCCCl`, for which the Potency entry in assay [1] and in assay [2] was “inactive” in each case.

Turning to `CC(C)c1nnc2ccc(-c3ocnc3-c3cc(F)ccc3F)cn12`, the Potency entry in assay [1] and in assay [2] was “inactive” each time.

Regarding `c1c[nH]cn1`, the Potency result in assay [1] and in assay [2] was “inactive” throughout.

As for `OC[C@@H](O)[C@@H](O[C@@H]1O[C@H](CO)[C@H](O)[C@H](O)[C@H]1O)[C@H](O)[C@@H](O)CO`, the Potency entry in assay [1] and in assay [2] was “inactive” in each case.

As to `CCC(Cl)C(Cl)C(Cl)CC(Cl)C(Cl)C(C)Cl` (stereo unspecified), the Potency result in assay [1] and in assay [2] was “inactive” in each case.

Consider `Brc1cc(Oc2cc(Br)c(Br)c(Br)c2Br)c(Br)c(Br)c1Br`, for which the Potency result in assay [1] and in assay [2] was “inactive” throughout.

`CC1=C(C=O)C(C)(C)CCC1`: the Potency result in assay [1] and in assay [2] was “inactive” each time.

Turning to `O=C(OCCCCCOC(=O)c1ccccc1)c1ccccc1`, the Potency result in assay [1] and in assay [2] was “inactive” in each case.

For `O=C(c1ccccc1)c1ccc(O)cc1O`, the Potency result in assay [1] and in assay [2] was “inactive” in each case.

Turning to `CC1(C)S[C@@H]2[C@H](NC(=O)Cc3ccccc3)C(=O)N2[C@H]1C(=O)O` (tested in a mixture with another compound), the Potency result in assay [1] and in assay [2] was “inactive” each time.

On to `CC(CSC(=O)c1ccccc1)C(=O)N1C[C@@H](Sc2ccccc2)C[C@H]1C(=O)O` (stereo partly specified), for which the viability change, negative = cytotoxic in assay [1] was 1.17% [at 18.9 µM]. For the same compound, in assay [2], the activity change, negative = cytotoxicity is -0.289% [at 18.9 µM].

For `CC(C)C[C@@H](N)C(=O)O`, the viability change, negative = cytotoxic in assay [1] was 3.57% [at 18.9 µM]. The activity change, negative = cytotoxicity in assay [2] was -6.51% [at 18.9 µM].

For the compound `CC1CCC(C(C)CS)CC1S` (stereo unspecified), the Potency result in assay [1] and in assay [2] was “inactive” throughout.

For `CCC(=O)OCc1ccccc1`, the Potency entry in assay [1] and in assay [2] was “inactive” each time.

In the case of `O=C(O)c1ccccc1C(=O)Nc1ccc(S(=O)(=O)Nc2nccs2)cc1`, the Potency result in assay [1] and in assay [2] was “inactive” in each case.

In the case of `C1CCC2(CCCCO2)OC1`, the Potency entry in assay [1] and in assay [2] was “inactive” in each case.

As for `O=C(O)CN(CC(=O)O)CC(=O)O`, the Potency result in assay [1] and in assay [2] was “inactive” each time.

As to `CO[Si](CCCNCCN)(OC)OC`, the Potency result in assay [1] and in assay [2] was “inactive” in each case.

As for `C#CCOC(=O)[C@@H](C)Oc1ccc(Oc2ncc(Cl)cc2F)cc1`, the Potency result in assay [1] and in assay [2] was “inactive” throughout.

For the compound `Cc1nc(-c2ccc(Cl)cc2)oc1COC(C)(C)C(=O)O`, the Potency entry in assay [1] and in assay [2] was “inactive” in each case.

As to `Oc1cc(O)c2c(c1)O[C@H](c1ccc(O)c(O)c1)[C@H](O)C2`, the Potency entry in assay [1] and in assay [2] was “inactive” in each case.

Consider `OCc1ccccc1`, for which the Potency entry in assay [1] and in assay [2] was “inactive” in each case.

In the case of `CC(O)CO` (stereo unspecified), the Potency entry in assay [1] and in assay [2] was “inactive” each time.

Regarding `O=NN(CCCl)C(=O)NCCCl`, the Potency result in assay [1] and in assay [2] was “inactive” in each case.

`CC(=O)OC[C@H]1O[C@@](COC(C)=O)(O[C@H]2O[C@H](COC(C)=O)[C@@H](OC(C)=O)[C@H](OC(C)=O)[C@H]2OC(C)=O)[C@@H](OC(C)=O)[C@@H]1OC(C)=O`: the Potency result in assay [1] and in assay [2] was “inactive” each time.

In the case of `CC(C)COC(=O)C(C)C`, the Potency entry in assay [1] and in assay [2] was “inactive” throughout.

For the compound `CC(=O)OC(C(=O)c1ccccc1)c1ccccc1` (stereo unspecified), the Potency result in assay [1] and in assay [2] was “inactive” each time.

`COc1ccc(COC(C)=O)cc1`: the Potency result in assay [1] and in assay [2] was “inactive” throughout.

As for `COC(=O)C1CCC(C(=O)OC)CC1` (stereo unspecified), the Potency entry in assay [1] and in assay [2] was “inactive” throughout.

For the compound `CC(Oc1cc(Cl)ccc1Cl)C(=O)O` (stereo unspecified), the Potency result in assay [1] and in assay [2] was “inactive” in each case.

`CCN1CCN(c2cc3c(cc2F)c(=O)c(C(=O)O)cn3C2CC2)CC1`: the Potency result in assay [1] and in assay [2] was “inactive” throughout.

Regarding `CC1(C)[C@@H]2CC[C@@]1(C)C(=O)C2`, the Potency result in assay [1] and in assay [2] was “inactive” throughout.
